The campaign covered roughly 69,000 compounds. About 420 (0.61%) showed an effect of 50% or more. Only a selection was taken, and strong results are over-represented in it overall.
The compounds below were run against T1, Histidine--tRNA ligase (Leishmania infantum) (UniProt A4I591) (assay: Leishmania infantum Histidine tRNA synthetase (LdHisRS)). Conditions: 30 µM.
T1 sequence (whole entry): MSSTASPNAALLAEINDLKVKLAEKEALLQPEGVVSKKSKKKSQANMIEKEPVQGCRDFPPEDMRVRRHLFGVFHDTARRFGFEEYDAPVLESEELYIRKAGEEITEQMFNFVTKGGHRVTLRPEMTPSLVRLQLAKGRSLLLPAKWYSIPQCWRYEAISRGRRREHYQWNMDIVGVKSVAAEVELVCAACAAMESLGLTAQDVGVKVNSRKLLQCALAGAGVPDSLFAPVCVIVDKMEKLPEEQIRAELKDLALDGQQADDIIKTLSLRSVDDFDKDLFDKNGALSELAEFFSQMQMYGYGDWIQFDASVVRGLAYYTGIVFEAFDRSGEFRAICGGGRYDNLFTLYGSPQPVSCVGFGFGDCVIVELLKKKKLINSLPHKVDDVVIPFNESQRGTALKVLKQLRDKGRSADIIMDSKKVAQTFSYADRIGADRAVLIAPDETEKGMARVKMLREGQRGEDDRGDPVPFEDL
Assay type: functional
Design: scale not given: in the data most compounds retested in dose-response had high values

Row | Compound | Percent Effect [%]
1 | CCCn1nc2c(cc1=O)CN(Cc1cc(C)no1)CC2 | 69.7
2 | c1cc(-c2ccc3c(c2)C2(CC3)CCN(c3nncs3)CC2)ccn1 | 74.2
3 | COCCNC(=O)[C@H]1CN(Cc2scnc2C)C[C@H]2OCC[C@@H]12 | 13.3
4 | Cc1cc(CN2CCN(CC3CC3)[C@@H]3CS(=O)(=O)C[C@@H]32)cc(C)c1O | 8.33
5 | Cc1noc([C@H]2C[C@H]3OCC[C@H]3N(C3CCC3)C2)n1 | -1.06
6 | Brc1ccc(C2(CNCc3cc[nH]c3)CCOCC2)cc1 | 52.1
7 | CC(C)(C)c1cc(CN2C[C@H]3CC[C@@H]2CN(Cc2cscn2)C3)n[nH]1 | 11.5
8 | CC(C)C(=O)N1CCN(C(=O)c2cc(Cl)no2)[C@H]2CS(=O)(=O)C[C@H]21 | 1.61
9 | O=C(c1cc(-c2ccco2)cs1)N1CCOCC1 | 25
10 | CN(C)C(=O)N1C[C@@H]2CCCO[C@@H]2[C@H](N(C)Cc2ccco2)C1 | 11.4
11 | Cc1nc(CN2CCCC2c2ccsc2)nc2ccccc12 (stereo not given) | 54
12 | CNC(=O)[C@H]1C[C@@H]2CN(S(=O)(=O)c3ccccc3)C[C@@H]2N1C(C)=O | 14.2
13 | O=C1CN(C(=O)c2cc(-c3ccco3)nc3c(Cl)cccc23)CCN1 | 81.7
14 | CN(C)CCN1C[C@@H]2CN(c3ccccc3)C[C@@H]2C1=O | 6.36
15 | CN(C)S(=O)(=O)N1CC[C@]2(O)CCN(c3nccs3)C[C@@H]2C1 | 20
16 | O=C(Nc1ccc(CCN2CCSCC2)cc1)NC1CC1 | 16.4
17 | CN(C)CCn1c(=O)oc2ccc(NC(=O)CC(C)(C)C)cc21 | 37.9
18 | Cc1ccc(-c2nc(CN3CCc4cnc(C)nc4C3)no2)cc1 | 21.4
19 | CSCC(C)NS(=O)(=O)c1ccc(C)c(N(C)C)c1 (stereo not given) | 19.3
20 | C(=C\c1ccc(CN2CCCC2)cn1)/c1ccccc1 | 22.6
21 | CC(C)Nc1nc(N2CCCC2)nc2c1CN(C)CC2 | 5.56
22 | CC(C)(O)CCc1cccc(C(=O)NCc2cnn3cccnc23)c1 | 2.22
23 | O=C1[C@H]2CN(S(=O)(=O)C3CC3)C[C@H]2CN1Cc1cccnc1 | 2.74
24 | O=C(NCc1ccco1)[C@H]1CC[C@@H]2[C@@H](CCN2Cc2nccs2)O1 | 31.5
25 | Cc1nc([C@@H]2C[C@@H]3CCN(C(=O)Cc4cccc(F)c4)C[C@H]3O2)no1 | 9.09
26 | Nc1nc2c(s1)C(c1c(F)cccc1Cl)CC(=O)N2 (stereo not given) | 90
27 | O=C(c1ccoc1)N1C[C@@H]2OCCN(c3ncccn3)[C@@H]2C1 | 15.3
28 | CC1CCN(C(=O)[C@H]2C[C@@H]3CCN(CC4CCOCC4)C[C@@H]3O2)CC1 | 12

Row | Compound | Percent Effect [%]
29 | N#Cc1ccc(N2CCC3(CC2)CC(OCc2cccnc2)CO3)cc1 (stereo not given) | 33.3
30 | Cc1cccc(COC[C@H]2CC[C@H]3[C@H](CCN3C(=O)CC3CC3)O2)n1 | 13.9
31 | NC(=O)N1C[C@H](NC(=O)c2cscn2)[C@@H]2OCCC[C@@H]21 | 13.6
32 | O=C(CN1CCc2cncnc2C1)NCCOc1ccccc1 | 50
33 | COCCN1CCO[C@@H]2CN(C(=O)COc3ccc(C)cc3)C[C@@H]2C1 | 10.3
34 | N#Cc1cccc(CN2C[C@@H](NC(=O)C3CC3)[C@H]3OCCC[C@H]32)c1 | -2.75
35 | CN(C)C(=O)c1cccc(NC(=O)Cc2cc(F)ccc2F)n1 | 19.7
36 | CC(C)c1cc(NC(=O)CN2CCc3ccccc3C2)on1 | -2.74
37 | Cn1nc2c(cc1=O)CN(CC1CCCCO1)CC2 (stereo not given) | 104
38 | Cn1ncc2c1NC(=O)CC2c1c(F)cccc1Cl (stereo not given) | 20
39 | CN1CCN(C[C@@H]2OC[C@H]3CN(CCc4ccccc4)CC[C@H]32)CC1 | 22.6
40 | Cc1nc(N2CCCC2)nc2c1CCN(C(=O)C1CCCCC1)CC2 | 23.1
41 | Cc1cccc(C(=O)N2CC[C@@H]3CN(c4ncccn4)CCO[C@@H]3C2)c1 | 10
42 | CCNC(=O)N1CC[C@H]2CC(=O)N(CC(N)=O)CC[C@H]2C1 | 11.1
43 | CCN1C(=O)CC[C@@H]2N(C(=O)CCn3nccc3C)CCCC[C@@]21C | 15.7
44 | CCS(=O)(=O)N1C[C@H]2CN(Cc3cccnc3)C(=O)[C@H]2C1 | 0
45 | CC(C)=CCN1C[C@H]2CC[C@@H]1CN(C(=O)Cn1c(C)cc(C)nc1=O)C2 | 23.8
46 | NC(=O)c1ccc(N2CCCCC2)c(NC(=O)c2cc(Br)ccc2F)c1 | 36.8
47 | N#Cc1ccc(CNCC2(c3ccccc3)CCOCC2)cc1 | 42.9
48 | COCCN1C[C@@H]2CN(Cc3ccc(C)s3)CCC[C@]2(C(=O)O)C1 | -8.18
49 | O=c1c2cnc(N3CCCCC3)nc2ccn1-c1ccccc1 | 7.77
50 | CCn1nnc2c1C(COCC(=O)N(C)C)CN(Cc1ccco1)C2 (stereo not given) | 50.9
51 | c1cc2nccc(CC3CCCN(Cc4c[nH]cn4)CC3)c2cn1 (stereo not given) | 24.7
52 | CC(C(=O)N1CCc2ccccc2C1)N(C)Cc1cscn1 (stereo not given) | 3.9
53 | COc1ccc(C(NCc2cccc(C#N)c2)C2CC2)cc1 (stereo not given) | 3.8
54 | Cc1nc(CN2CCc3nc(N4CCCC4)nc(NC(C)C)c3C2)cs1 | 92.3
55 | COc1ccccc1S(=O)(=O)Nc1cnc(O)cc1C | 20.5
